Reference: PubChem BioAssay (NCI)
Where “and” joins values, the source holds several entries; their conditions need not be identical. Equal values may be shown once. The panel holds about 83,000 compounds, 20% with a hit somewhere; the sample as a whole holds those more often.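 Plates (96-well) were seeded with cells, treated with compound at one concentration, and incubated for 48 hours before percent growth was determined.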 Calls of active or inactive are those of the source. Rule for the calls: active = growth percent below 10; inactive = the rest.

What was measured:
Test in all cases: NCI-60 one-dose screen, 48 h (100 = growth as untreated, 0 = no growth, -100 = all killed)
Conditions in all cases: 10 µM unless noted
[1] = tested on: SR leukemia
[2] = tested on: RPMI-8226 leukemia
[3] = tested on: OVCAR-8 ovarian
[4] = tested on: OVCAR-5 ovarian
[5] = tested on: OVCAR-4 ovarian
[6] = tested on: SK-OV-3 ovarian
[7] = tested on: IGROV1 ovarian
[8] = tested on: OVCAR-3 ovarian
[9] = tested on: HS 578T breast
[10] = tested on: NCI/ADR-RES ovarian
[11] = tested on: T-47D breast
[12] = tested on: BT-549 breast
[13] = tested on: MDA-MB-435 melanoma
[14] = tested on: SW-620 colon
[15] = tested on: MCF7 breast
[16] = tested on: HCT-116 colon
[17] = tested on: HCC-2998 colon
[18] = tested on: KM12 colon

Measured: growth

COc1ccc(-c2cc(-c3cccnc3)nc3sc4c(Cl)nnnc4c23)cc1OC
active: [1] 6.41%
inactive: [2] 58% | [3] 91.4% | [4] 118% | [5] 96.5% | [6] 109% | [7] 81.6% | [8] 91.9% | [9] 89.2% | [10] 108% | [11] 63.6% | [12] 99.9% | [13] 104% | [14] 50.2% | [15] 43.8% | [16] 94.8% | [17] 115% | [18] 95.1%

C=C(C)[C@@H]1CC[C@]2(C)[C@H](CC(=O)N[C@H]3[C@@H]4C[C@](C)(C(=O)OC)CC[C@]4(C)CC[C@]32C)[C@@]1(C)CCC#N
inactive: [1] 41.8% | [2] 48.3% | [3] 78.7% | [4] 91.6% | [5] 76.7% | [6] 97.4% | [7] 95.2% | [8] 79.7% | [9] 93.4% | [10] 86.6% | [11] 63.6% | [12] 72.1% | [13] 87.8% | [14] 93% | [15] 73.8% | [16] 72.2% | [17] 100% | [18] 79.6%

COc1c(F)cc(-n2c(C(=O)N3CC(F)C3)cc3cccnc32)cc1F
inactive: [1] 97.1% | [2] 95.1% | [3] 102% | [4] 100% | [5] 97.1% | [6] 111% | [7] 94.4% | [8] 101% | [9] 105% | [10] 90.7% | [11] 89.5% | [12] 97.2% | [13] 116% | [14] 104% | [15] 105% | [16] 95.9% | [17] 99.7% | [18] 98.8%

CN1CCN(Cc2ccc(NC(=O)c3nc4ccc5[nH]ncc5c4c4c3CCCC4)cc2C(F)(F)F)CC1
inactive: [4] 37.1% | [6] 37%
active: [1] -49.8% | [2] -36.2% | [3] -73.8% | [5] -39.7% | [7] -65.5% | [8] -80.3% | [9] -35.4% | [10] -35.3% | [11] -69.3% | [12] -78.5% | [13] -82.6% | [14] -60% | [15] -68.5% | [16] -90.4% | [17] -80.7% | [18] -73.4%

COc1cc(C(=O)c2ccccc2C(=O)O)c(OC)c2c1CCCC2
inactive: [1] 67.3% and 94.9% | [2] 108% and 93.7% | [3] 104% and 101% | [4] 112% and 106% | [5] 99.3% and 98.9% | [6] 113% and 106% | [7] 127% and 105% | [8] 93.3% and 105% | [9] 103% and 112% | [10] 103% and 104% | [11] 90.9% and 95.7% | [12] 95.8% and 101% | [13] 100% and 107% | [14] 98.2% and 106% | [15] 97.4% and 99.5% | [16] 95.6% and 95.4% | [17] 107% and 101% | [18] 98.7% and 104%

CN1CCN(c2ccc(Nc3ncc(C(N)=O)c(NCCCNC(=O)C4CCC4)n3)cc2)CC1
inactive: [1] 30.1% | [2] 101% | [3] 71.6% | [4] 116% | [5] 73.1% | [6] 37.8% | [7] 85.7% | [8] 13.3% | [9] 67.2% | [10] 105% | [11] 107% | [12] 19.4% | [13] 66.9% | [14] 70.9% | [15] 48.9% | [16] 43.2% | [17] 85.6% | [18] 82.1%

COc1cc(/C=C2\CCC/C(=C\c3cc(CN4CCCC4)c(O)c(OC)c3)C2=O)cc(CN2CCCC2)c1O
active: [1] 8% | [3] 8.24% | [8] 6.05% | [13] 8.88% | [16] -34.5%
inactive: [2] 14.2% | [4] 39.9% | [5] 47.1% | [6] 102% | [7] 52.7% | [9] 63.7% | [10] 59.8% | [11] 95.9% | [12] 49.2% | [14] 25.8% | [15] 14.3% | [17] 52.3% | [18] 11.9%

COCCn1cc(-c2nc(-c3cn(CCOC)c4ncccc34)cs2)c2ccccc21
inactive: [1] 102% | [2] 45.2% | [3] 97.7% | [4] 46% | [5] 23.1% | [6] 63.3% | [7] 36.7% | [8] 17.2% | [9] 86.7% | [10] 95.2% | [12] 77.7% | [13] 108% | [14] 115% | [15] 10.5% | [16] 79.9% | [17] 42.2% | [18] 21.1%
active: [11] -3.64%

O=C1CCCCN1CCCCC#Cc1cccc(C#Cc2cccnc2)c1
inactive: [2] 49.7% | [3] 89.2% | [4] 101% | [5] 93.8% | [6] 109% | [7] 79.4% | [8] 89.7% | [9] 88% | [10] 72.7% | [11] 84.1% | [12] 265% | [13] 84.6% | [14] 101% | [15] 101% | [16] 141% and 39.7% | [17] 77.2% | [18] 73.6%
active: [1] -46.3%

Cc1c(C(C)(C)O)cn2ncnc(Oc3ccc(NC(=O)Nc4ccc(Cl)c(C(F)(F)F)c4)cc3)c12
inactive: [2] 37% | [3] 49.1% | [4] 100% | [5] 21% | [6] 83.9% | [7] 37.6% | [8] 26.2% | [9] 49.4% | [10] 64% | [11] 21.8% | [12] 58% | [13] 37.4% | [14] 62% | [15] 25.2% | [16] 28.6% | [17] 85.7% | [18] 24.8%
active: [1] -3.12%

N#Cc1cc(-c2ccnc(Nc3ccc(NC(=O)CCl)cc3)n2)ccc1N1CCCC1
inactive: [9] 12.6% | [10] 10.9%
active: [1] 1.78% | [2] -24.3% | [3] 6.56% | [4] -9.19% | [5] -20.8% | [6] -48.6% | [7] -1.3% | [8] -46% | [11] -68.2% | [12] -65% | [13] -47.6% | [14] -36.9% | [15] -19.1% | [16] -37.2% | [17] -79.5% | [18] -11.6%

Clc1ccc(Nc2nc(Nc3ccc(Cl)cc3)nc(Nc3ccc(-c4cc(-c5cccc(Cl)c5)on4)cc3)n2)cc1
active: [1] -9.82%
inactive: [2] 87% | [3] 85.5% | [4] 71.4% | [5] 101% | [6] 103% | [7] 104% | [8] 90.1% | [9] 105% | [10] 84.1% | [11] 83.3% | [12] 98.6% | [13] 104% | [14] 96.6% | [15] 86.6% | [16] 99.6% | [17] 121% | [18] 104%

COC1=CC(c2ccc[nH]2)=N/C1=C\c1[nH]c(C)c(C(=O)Oc2ccccc2)c1C
active: [1] 6.67% | [2] -13.4% | [3] -13.8% | [4] -41.5% | [5] -48.8% | [6] 1.25% | [7] -35.4% | [8] -39.7% | [9] -27.5% | [10] -3.96% | [11] -65.7% | [12] -15.4% | [13] -68.6% | [14] -20.9% | [15] -54.7% | [16] -82.1% | [17] -81.6% | [18] -66%

O=[N+]([O-])c1cc(C(F)(F)F)ccc1Sc1ccc(C(F)(F)F)cc1[N+](=O)[O-]
inactive: [2] 34.2% | [3] 85.7% | [4] 132% | [5] 44.6% | [6] 56% | [7] 77.7% | [8] 92.3% | [9] 66.3% | [10] 82.5% | [11] 70% | [12] 79.3% | [13] 21.3% | [14] 20.6% | [15] 67.7% | [16] 10.7% | [17] 99.4% | [18] 65.8%
active: [1] 7.21%
